Results: PubChem BioAssay AID1159580 (chemical genetic matrix, 2015)
Several values for one entry are separate records, joined by “and”; a condition that tells them apart may be missing. Identical values can stand only once. Out of some 5,500 compounds screened, about 2,000 (36%) were called active. Roughly 18% stayed inconclusive and do not appear here. Rule as the data show it: active = normalized growth mostly below about 0.91 (no sharp cut-off); inconclusive = no clear call, values can overlap the other calls; inactive = mostly above about 0.92. The list shows a part of the results. Some structures have more than one record in an assay (separate samples or runs), and their calls can disagree.

Test: chemical genetic growth profiling, strain panel (AID 1159580);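 also: tested at 20 µM; growth read once vehicle control cultures reached saturation at 30 °C; 1 = growth at the plate median or of vehicle wells; lower values mean less growth of the strain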
Settings: S. cerevisiae deletion strains, growth OD

Measured: normalized growth

CN(C)CCCN1c2ccccc2Sc2ccc(C(F)(F)F)cc21
inactive: locus YAL013W, strain DEP1, stronger effect = lower value 0.982 and 0.939 | locus YAL030W, strain snc1, stronger effect = lower value 1.01 | locus YAL040C, strain CLN3, stronger effect = lower value 0.99 | locus YBL061C, strain skt5, stronger effect = lower value 1.02 | locus YBR009C, strain hhf1, stronger effect = lower value 0.961 | locus YBR021W, strain FUR4, stronger effect = lower value 1.04 | locus YBR023C, strain chs3, stronger effect = lower value 0.999 | locus YBR171W, strain sec66, stronger effect = lower value 1.03 | locus YBR229C, strain ROT2, stronger effect = lower value 0.955 | locus YBR231C, strain swc5, stronger effect = lower value 1.04 | locus YBR279W, strain paf1, stronger effect = lower value 1.01 | locus YCL011C, strain gbp2, stronger effect = lower value 1.01 | locus YCL016C, strain dcc1, stronger effect = lower value 1.01 | locus YCL029C, strain bik1, stronger effect = lower value 0.968 | locus YCL061C, strain MRC1 (second series), stronger effect = lower value 0.987 | locus YCL061C, strain MRC1, stronger effect = lower value 1.02 | locus YCL069W, strain vba3, stronger effect = lower value 1.01 | locus YCR088W, strain abp1, stronger effect = lower value 1.02 | locus YDL005C, strain med2, stronger effect = lower value 1.06 | locus YDL035C, strain GPR1, stronger effect = lower value 0.983 | locus YDL040C, strain nat1, stronger effect = lower value 1.01 | locus YDL074C, strain BRE1, stronger effect = lower value 1.01 | locus YDL101C, strain DUN1, stronger effect = lower value 0.981 | locus YDL134C, strain PPH21, stronger effect = lower value 0.99 | locus YDL185W, strain tfp1, stronger effect = lower value 0.963 | locus YDL192W, strain arf1, stronger effect = lower value 0.963 | locus YDR001C, strain nth1, stronger effect = lower value 1.02 | locus YDR101C, strain arx1, stronger effect = lower value 0.994 | locus YDR150W, strain NUM1, stronger effect = lower value 0.978 and 0.989 | locus YDR159W, strain sac3, stronger effect = lower value 1.07 | locus YDR162C, strain NBP2, stronger effect = lower value 0.971 | locus YDR297W, strain sur2, stronger effect = lower value 1.02 | locus YDR318W, strain mcm21, stronger effect = lower value 1 | locus YDR334W, strain swr1, stronger effect = lower value 1.02 | locus YDR335W, strain msn5, stronger effect = lower value 1.02 | locus YDR363W, strain ESC2, stronger effect = lower value 0.896 | locus YDR388W, stronger effect = lower value 0.986 | locus YDR502C, strain sam2, stronger effect = lower value 0.992 | locus YEL003W, strain gim4, stronger effect = lower value 1 | locus YEL037C, strain rad23, stronger effect = lower value 1.01 | locus YEL061C, strain CIN8 (second series), stronger effect = lower value 1.01 | locus YEL061C, strain CIN8, stronger effect = lower value 0.989 | locus YER002W, strain NOP16, stronger effect = lower value 1.04 | locus YER015W, strain faa2, stronger effect = lower value 1.01 | locus YER016W, strain bim1, stronger effect = lower value 1.02 | locus YER110C, stronger effect = lower value 0.961 | locus YER111C, strain swi4, stronger effect = lower value 1.01 | locus YER155C, strain BEM2 (second series), stronger effect = lower value 1.06 | locus YER155C, strain BEM2, stronger effect = lower value 1 | locus YER167W, strain BCK2, stronger effect = lower value 0.997 | locus YGL078C, strain dbp3, stronger effect = lower value 0.985 | locus YGL086W, strain mad1, stronger effect = lower value 0.998 | locus YGL167C, strain pmr1, stronger effect = lower value 1.02 | locus YGL173C, strain kem1, stronger effect = lower value 0.996 | locus YGL227W, strain vid30, stronger effect = lower value 1.03 | locus YGL240W, strain doc1, stronger effect = lower value 1.05 | locus YGL248W, strain PDE1, stronger effect = lower value 0.983 | locus YGL253W, strain hxk2, stronger effect = lower value 1 | locus YGR078C, strain PAC10, stronger effect = lower value 1.01 | locus YGR135W, strain pre9, stronger effect = lower value 0.982 | locus YGR252W, strain gcn5, stronger effect = lower value 0.989 | locus YHR013C, strain ard1, stronger effect = lower value 0.939 | locus YHR027C, strain rpn1, stronger effect = lower value 1.01 | locus YHR030C, strain SLT2, stronger effect = lower value 0.991 and 1 | locus YHR079C, strain IRE1 (second series), stronger effect = lower value 0.975 | locus YHR079C, strain IRE1, stronger effect = lower value 0.991 | locus YHR094C, strain hxt1, stronger effect = lower value 0.981 | locus YHR129C, strain ARP1, stronger effect = lower value 1 | locus YHR142W, strain chs7, stronger effect = lower value 0.958 | locus YHR200W, strain rpn10, stronger effect = lower value 0.988 | locus YIL066C, strain RNR3, stronger effect = lower value 0.973 | locus YIL073C, strain SPO22, stronger effect = lower value 0.942 | locus YIL125W, strain kgd1, stronger effect = lower value 0.974 | locus YIR030C, strain dcg1, stronger effect = lower value 0.974 | locus YJL092W, strain hpr5, stronger effect = lower value 1.01 | locus YJL095W, strain BCK1 (second series), stronger effect = lower value 0.968 | locus YJL095W, strain BCK1, stronger effect = lower value 1.02 and 0.998 | locus YJL115W, strain asf1, stronger effect = lower value 1.03 | locus YJL129C, strain trk1, stronger effect = lower value 1.03 | locus YJL134W, strain LCB3, stronger effect = lower value 0.987 | locus YJL154C, strain vps35, stronger effect = lower value 1.01 | locus YJL164C, strain tpk1, stronger effect = lower value 0.921 | locus YJL166W, strain qcr8, stronger effect = lower value 0.951 | locus YJL168C, strain set2, stronger effect = lower value 0.978 | locus YJL187C, strain SWE1 (second series), stronger effect = lower value 0.992 | locus YJL187C, strain SWE1, stronger effect = lower value 1.01 | locus YJR043C, strain POL32, stronger effect = lower value 1
0.976 (inactive) and 0.395 (active): locus YGR229C, strain SMI1, stronger effect = lower value
active: locus YAL021C, strain ccr4, stronger effect = lower value 0.799 | locus YAL026C, strain drs2, stronger effect = lower value 0.329 | locus YDR069C, strain doa4, stronger effect = lower value 0.846 | locus YDR137W, strain rgp1, stronger effect = lower value 1.25 [resistant] | locus YDR195W, strain ref2 1.27 [resistant] | locus YDR392W, strain spt3, stronger effect = lower value 1.22 [resistant] | locus YFR010W, strain ubp6, stronger effect = lower value 0.831
